From PubChem BioAssay AID1076 (NMMLSC, 2008) come the findings set out here.

This assay is described as follows: LNCaP cell loss by flow event count, confirmation, cytotoxicity control for prostate differentiation activator project, single point (AID 1076).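 Note: counts scatter-gated live cells after medium removal discards detached dead cells.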 Particulars: flow cytometry event count, 4 d, stronger effect = lower value. On the technique in general: In flow cytometry, cells or beads pass a laser one at a time.

Each structure is given as a SMILES string. The source made the active and inactive calls.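 Rule for the calls: active = cell event count below 40, meaning activity score above 60 where score is 100 minus count; inactive = the rest.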

Consider `COc1ccccc1CNC(=O)C1CCN(Cc2nc(-c3cccc(Cl)c3)oc2C)CC1`, for which the cell event count is, setting by setting: (at 100 µM) 9 (inactive); (event count, at 10 µM) 158.

With `COc1ccc(CCNC(=O)C2CCN(Cc3nc(-c4cccc(Cl)c4)oc3C)CC2)cc1OC`, the cell event count (at 100 µM) was 85 (inactive) and the cell event count (event count, at 10 µM) was 338.

In the case of `CCOC(=O)c1c(NCc2ccc3c(c2)OCO3)c2ccccc2[nH]c1=O`, the cell event count by setting is: (at 100 µM) 39 (inactive); (event count, at 10 µM) 357.

With `COc1cc(C2C3=C(Nc4ncnn42)c2ccccc2CC3)cc(OC)c1OC` (stereo not drawn), the cell event count is 295 (inactive) (at 100 µM) and 428 (event count, at 10 µM).

In the case of `Nc1cccc2cnccc12`, the cell event count (at 100 µM) is 241 (inactive) and the cell event count (event count, at 10 µM) stood at 168.

Consider `CCC(C(=O)Nc1ccccc1OC)n1c(C(=O)OC)cc2ccsc21` (stereo not drawn), for which the cell event count by setting is: (at 100 µM) 41 (inactive); (event count, at 10 µM) 270.

`Cc1noc(C)c1S(=O)(=O)N1CCC(C(=O)NCCN2CCC(C)CC2)CC1`: the cell event count was 300 (inactive) (at 100 µM) and 188 (event count, at 10 µM).

For `CCN1CCN(C(c2cccs2)C(C)NS(=O)(=O)c2ccc(Br)cc2)CC1` (stereo not drawn), the cell event count was 17 (active) (at 100 µM) and 62 (event count, at 10 µM).

For the compound `CCN(CC)CCCNC(=O)c1cc(-c2cccc(Cl)c2)on1`, the cell event count reads like this: (at 100 µM) 170 (inactive); (event count, at 10 µM) 376.

For `COc1ccc(Cl)cc1N1CCN(CCNC(=O)Nc2ccccc2C)CC1`, the cell event count runs as follows: (at 100 µM) 6 (inactive); (event count, at 10 µM) 506.

As to `O=C(CCNC(=O)Cn1ccc2ccccc2c1=O)NCCCN1CCN(c2ccccc2F)CC1`, the cell event count was 112 (inactive) (at 100 µM) and 126 (event count, at 10 µM).

As for `COc1ccc(-n2c3c(cc(C(=O)N4CCC(C)CC4)c2=O)C(=O)CC(C)(C)C3)cc1`, the cell event count by setting is: (at 100 µM) 115 (inactive); (event count, at 10 µM) 93.

As for `CC(C)(C)c1ccc(C(O)CCCN2CCC(C(O)(c3ccccc3)c3ccccc3)CC2)cc1` (stereo not drawn), the cell event count was 12 (inactive) (at 100 µM) and 90 (event count, at 10 µM).

Take `Cn1c(C(=O)NCCCN2CCN(c3ccccc3F)CC2)cc2c(=O)[nH]c3ccccc3c21`: the cell event count was 3 (inactive) (at 100 µM) and 93 (event count, at 10 µM).
